Compounds without any hit were thinned out: in the full panel of roughly 83,000, 20% have a hit.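 The test compound was applied at a single concentration to cells in 96-well plates for 48 hours, and percent growth was recorded.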 The source made the active and inactive calls. Rule for the calls: active = growth percent below 10; inactive = the rest.
tested on: CCRF-CEM leukemia; test: NCI-60 one-dose screen, 48 h (100 = growth as untreated, 0 = no growth, -100 = all killed); conditions: 10 µM unless noted

Compound	growth
S=C(Nc1ccc(-c2nc(N3CCOCC3)c3cccn3n2)cc1)Nc1cccnc1	22.1% (inactive)
O=C1/C(=C/c2ccc(-c3ccc(Br)cc3)o2)SC(=S)N1CCc1ccc(O)cc1	21.7% (inactive)
CCOC(=O)CSc1ncnc2c1c(-c1ccccc1)c(-c1ccccc1)n2-c1ccc(C)cc1	67% (inactive)
CCNc1cc(-c2cccc(OC(F)(F)F)c2)nc2ccc(N3CCCC3)cc12	13.4% (inactive)
CCCCNC(=O)Oc1ccc(/C(=C(/CC)Cc2ccccc2)c2ccc(OCCN3CCCCCC3)cc2)cc1	5.36% (active)
COc1ccc(-c2nc3c(c(-c4ccccc4)nn3-c3ccccc3)c(-c3ccc(N4CCOCC4)cc3)c2C#N)cc1	99.6% (inactive)
COc1cc(-c2csc(NC(=O)c3cc(-n4cnc(C)c4)cc(C(F)(F)F)c3)n2)cc(OC)c1OC	24.4% (inactive)
COc1cc(CNS(=O)(=O)c2ccc(C)cc2)ccc1OCc1cn(-c2ccc(Br)cc2)nn1	90.4% (inactive)
Nc1ncnc2c1N=C(c1ccc3c(c1)OCO3)CC(c1ccc([N+](=O)[O-])cc1)N2 (stereo not drawn)	39.3% (inactive)
COc1ccc(-c2nc3c(c(-c4ccccc4)nn3-c3ccccc3)c(-c3ccc(N4CCN(C)CC4)cc3)c2C#N)cc1	85.3% (inactive)
CCOC(=O)C(=Cc1cccc(Cl)c1)C(=O)OCC	-1.23% (active)
O=C1NC(=O)c2c1c1c3ccccc3ccc1c1[nH]c3ccc(Br)cc3c21	10.8% (inactive)
CC1(c2ccccc2O)NN=C(/N=C/c2cccc([N+](=O)[O-])c2)N1C(Cc1c[nH]c2ccccc12)C(=O)O (stereo not drawn)	81.9% (inactive)

From PubChem BioAssay (NCI)
